# Hits are enriched below; roughly 3.3% of the tested compounds scored in any of these assays.
# Anthrax LF prot = inhibitors of Bacillus anthracis lethal factor protease; P15917; multiplex microsphere protease cleavage assay, LF; inhibition, % at 10 µM; actives 0.12% (n = 360,000); AID 588501; further: plate controls were buffer without enzyme for full effect and enzyme alone for no effect
# BoNT F protease = inhibitors of Botulinum neurotoxin F light chain protease; Multiplex microsphere protease cleavage assay, flow cytometry; inhibition, % at 10 µM; actives 0.22% (n = 360,000); AID 588497; in the data active means inhibition above about 35%, passing the limit was not always enough; inconclusive means no clear call, values can overlap the other calls; further: plate controls were buffer without enzyme for full effect and enzyme alone for no effect
# Bead autofluor = flagged as autofluorescent in microsphere protease counterscreen. compound autofluorescence counterscreen, microsphere flow cytometry; active compounds read high. AID 624483. fluorescence intensity (test concentration not listed). actives 3.1% (n = 360,000); in the data active means fluorescence intensity above about 16000; inconclusive means no clear call, values can overlap the other calls
# PriA SSB inh = blocks PriA binding to SSB C-terminal tail | inhibition, % at 33 µM | AlphaScreen SSBct-PriA binding, biotinylated peptide | actives 0.6% (n = 430,000); in the data active means inhibition mostly above about 37%, no sharp cut-off; inactive means mostly below about 20%;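 further: plate controls were negative control peptide for no effect and reference peptide for full effect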
# MazF activator = increases E. coli MazEF RNase cleavage of RNA; activation, % at 20 µM; AID 504720; actives 0.32% (n = 350,000); P0AE70; FAM/BHQ RNA-DNA oligo cleavage fluorescence, 5 h; in the data active means activation above about 50%
# Target sequence (P0AE70 whole entry, looked up): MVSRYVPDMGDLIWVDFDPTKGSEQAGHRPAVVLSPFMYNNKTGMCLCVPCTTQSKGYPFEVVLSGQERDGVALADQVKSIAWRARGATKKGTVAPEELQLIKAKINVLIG
# BoNT-A LC inh2 = blocks Botulinum neurotoxin A light chain protease | actives 0.17% (n = 360,000) | multiplex microsphere protease substrate cleavage, flow cytometry | inhibition, % at 10 µM; further: plate controls were buffer without enzyme for full effect and enzyme alone for no effect
# * = called active by the depositor; i = inactive; ? = inconclusive; / = not tested or not shown. Unless noted, no stated cut-off is given here; in the data, active means inhibition above about 30%; inconclusive means no clear call, values can overlap the other calls; inactive means below that.
SMILES,Anthrax LF prot,BoNT F protease,Bead autofluor,PriA SSB inh,MazF activator,BoNT-A LC inh2
CNc1nnc(-c2ccncc2)s1,0.3,-0.2,16766*,-5.2,4.5,-1.1
CCc1cccc2sc(N(CCCN3CCOCC3)C(=O)c3ccc4c(c3)OCCO4)nc12,/,/,/,28.0*,/,/
Cc1ccc(OC2CCCN(C(=O)c3cc(=O)[nH]c(=O)[nH]3)C2)nn1 (configuration not stated),/,/,/,-8.0,/,/
COc1ccc(OC)c(NC(=O)c2ccc3c(=O)n(CCc4ccccc4)c(=S)[nH]c3c2)c1,2.9,-1.8,10468,-0.9,52.1*,0.9
Cc1nnc(C2CCN(S(=O)(=O)c3c(C)noc3C)CC2)s1,/,/,/,-8.0,/,/
O=C(NCc1cncc(-c2cccs2)c1)Nc1ccccc1C(F)(F)F,/,/,/,-22.0,/,/
Cc1nc(SCc2cccc(F)c2)[nH]c(=O)c1C#N,-3.3,4.0,22061*,0.2,0.8,?
Cc1nn(Cc2c(F)c(F)c(F)c(F)c2F)c(C)c1NC(=O)c1nn(C)cc1Br,1.9,1.6,5370,-19.0,2.8,-0.4
O=C(O)C1CCCCC1C(=O)Nc1ccc(F)cc1F (configuration not stated),-3.1,2.9,20999*,-9.8,0.3,4.9
CO/N=C/NC(=O)NOCc1ccc(Cl)cc1Cl,-3.4,-2.8,3047,i,-6.4,-0.4
Cc1ccc(NC(=O)NCC#CCOc2ccc3c(c2)OCO3)cc1C,/,/,/,-21.0,/,/
Cc1ccc(SCCC(=O)Nc2sc3c(c2C(N)=O)CCC(C)C3)cc1 (configuration not stated),/,/,/,1.0,/,/
COc1ccc(CCC(=O)N2CCC[C@H](Oc3nccnc3OC)C2)cc1,/,/,/,-16.0,/,/
CCOCC(=O)NCC(OC)c1ccccc1Cl (configuration not stated),/,/,/,-19.0,/,/
COc1cc(OC)cc(C(=O)NC(=S)Nc2ccc(Cl)c(C(=O)O)c2)c1,-0.4,-2.0,24431*,0.8,-4.1,-2.4
O=S(=O)(O)Sc1ccccc1,3.3,-2.7,2895,/,1.6,0.5
CSCCC1NC2(C(=O)Nc3c(Cl)cccc32)[C@@H]2C(=O)N(C3CCCC3)C(=O)[C@H]12 (some centres not stated),-2.1,2.4,21812*,2.7,-0.9,1.8
NC(=O)c1ccc(NC(=O)CN2CCC(C(N)=O)CC2)cc1,/,/,/,-12.0,/,/
O=C(NCCn1ccc(-c2ccccn2)n1)c1cc(=O)c2ccccc2o1,/,/,/,-1.0,/,/
O=c1[nH]c(C2CCCN(S(=O)(=O)c3ccccc3)C2)nc2c1nnn2Cc1ccccc1 (configuration not stated),-0.9,1.9,22466*,5.8,-13.4,2.2
CC(C)(C)NC(=O)C1CCN(C(=O)c2ccc(Br)cc2)CC1,2.8,6.6,19805*,0.5,-2.1,?
Cc1ccc(Cn2c(SCC(=O)NCc3ccco3)nc3ccsc3c2=O)cc1,-6.0,1.3,11634,5.5,1.8,-0.9
COc1ccc(S(=O)(=O)Nc2nc(CCC(=O)NCc3ccco3)cs2)cc1,/,/,/,7.0,/,/
O=C(c1cccs1)N(Cc1cccc(F)c1)C1CCS(=O)(=O)C1 (configuration not stated),5.0,0.8,5123,5.2,5.1,1.0
COc1ccc(OC)c2sc(N(CCCN3CCOCC3)C(=O)c3ccccc3SC)nc12,/,/,/,28.0*,/,/
SMILES,Anthrax LF prot,BoNT F protease,Bead autofluor,PriA SSB inh,MazF activator,BoNT-A LC inh2
Cc1ccc(-c2csc3ncnc(Sc4nnc(CN5CCCCCC5=O)o4)c23)cc1,-3.6,-0.8,16668*,3.3,11.9,0.0
COCCN(Cc1ccoc1)C(=O)CCSc1ccccc1,/,/,/,7.0,/,/
C=CCn1c(CCNC(=O)c2ccccc2F)nnc1SCC(=O)Nc1ccccc1F,-1.5,-0.1,4459,0.0,3.4,-0.7
COc1ccccc1NC(=S)NCCc1c[nH]c2ccccc12,-2.0,-4.9,2807,45.2*,2.1,0.1
COCC(=O)NC1CCN(C(=O)Nc2ccc(Br)cc2)CC1,-5.9,-3.1,16587*,-7.9,-1.6,-1.2
CC(=O)Nc1nonc1-c1nc2ccccc2n1Cc1nnc(C)o1,1.2,-0.7,22950*,1.5,15.8,0.7
COC(=O)c1sc2ccccc2c1NC(=O)c1ccc(C(=O)Nc2c(C(=O)OC)sc3ccccc23)s1,/,/,/,-17.0,/,/
COc1ccc(C2CC(c3cccs3)=NN2C(=O)Cn2c(-c3nnc(C)o3)cc3ccccc32)cc1 (configuration not stated),/,/,/,-8.0,/,/
O=c1ccc(-c2ccc([N+](=O)[O-])cc2)nn1-c1ccccc1,-1.5,-4.1,2257,-3.6,-2.0,0.2
O=[N+]([O-])c1ccc(C2CCCCC2=NOCc2ccc(F)cc2)c([N+](=O)[O-])c1 (configuration not stated),/,/,/,45.2*,/,/
O=C(NC1CCCCC1)c1cccc2c1C(=O)c1ccc(N3CCCC3)cc1S2(=O)=O,-2.3,4.7,4029,-7.2,-220.8,1.6
C/C(=N/NC(=S)NCc1ccco1)c1ccco1,/,/,/,43.0*,/,/
Cc1csc(NC(=O)CSc2nc3ccccc3s2)n1,-3.0,8.2,2323,-7.3,6.8,-0.6
O=[N+]([O-])c1ccccc1Nc1cccc(F)c1,-11.2,-1.8,3811,48.7*,3.2,-0.6
Nc1nn2c(-c3ccccn3)nnc2s1,/,/,/,59.6*,/,/
CCc1ccc2nc3c(c(C(=O)O)c2c1)CCC3,-1.5,2.8,22313*,-2.9,7.1,1.6
COc1ccc(-c2ccc3c(=O)cc(-c4ccsc4)oc3c2)cn1,3.9,5.5,3346,-3.4,69.6*,-0.3
Cc1noc(C)c1COc1cccc(C(=O)OC(C)C(=O)Nc2ccc3c(c2)OCO3)c1 (configuration not stated),-0.1,-0.3,19670*,4.3,-8.0,3.8
COc1ccc(CCN(C)C(=O)CSc2nccn2C)cc1OC,-0.6,1.9,19523*,-6.7,0.0,?
COC(=O)C12CCC(C)(c3nc4ccccc4nc31)C2(C)C (configuration not stated),-9.3,9.6,3265,-9.8,-17.8,-0.3
CC(C)NC(=O)NC(=O)COc1ncnc2sccc12,-3.5,-10.9,9837,-12.8,5.5,-0.4
FC(F)(F)c1cnc(Sc2nc3nccc(-c4ccc(Cl)cc4)n3n2)c(Cl)c1,0.2,-2.3,20640*,-25.1,-2.4,0.1
O=C(CCC(=O)NC1CCCCCC1)Nc1nnc(C(F)(F)F)s1,-6.3,5.6,21138*,-10.2,-10.8,?
Cc1ccc2nc(C3CCN(C(=O)c4ccco4)CC3)[nH]c2c1,-1.7,-1.0,23117*,4.2,3.2,0.1
CCOc1ccccc1C(=O)N1CCN(c2cccc(Cl)c2)CC1,-0.7,-2.3,20455*,6.1,-7.0,1.3
SMILES,Anthrax LF prot,BoNT F protease,Bead autofluor,PriA SSB inh,MazF activator,BoNT-A LC inh2
Cc1ccc(-c2nn3c(C)nnc3c3ccccc23)cc1S(=O)(=O)NCCN1CCOCC1,-2.5,-5.6,22118*,-2.5,-2.7,-5.8
CC1Cc2ccccc2N1C(=O)Cc1cc(-c2cccs2)on1 (configuration not stated),/,/,/,-12.0,/,/
CCOC(=O)N1CCN(C(c2ccccc2Cl)c2c(O)cc(C)n(Cc3ccccn3)c2=O)CC1 (configuration not stated),/,/,/,-5.0,/,/
Cc1ccc(C=NN(Cc2ccccc2)c2ccccc2)o1,/,/,/,-8.3,/,/
O=C(c1ccco1)N1CCc2ccc(NS(=O)(=O)c3cc(F)ccc3F)cc2C1,/,/,/,-16.0,/,/
Cc1cccc(Cn2cnc3c(nnn3Cc3ccc(F)cc3)c2=O)c1,1.1,-6.8,11375,-1.6,-5.0,0.9
CCc1nc(N)c(C#N)c(-c2ccco2)c1C,-2.1,-12.5,2365,-3.9,1.8,-0.4
COCCN(Cc1ccsc1)C(=O)Cc1cccc(OC)c1,/,/,/,-10.0,/,/
CCC(C)NC(=O)c1ccc(CS(=O)(=O)Cc2ccc(Cl)cc2)o1 (configuration not stated),-1.8,-6.2,23433*,-2.8,1.1,-3.5
